# Laboratory results from the supplement of paper PMC6555819.
# System: PPARg:RXRa (NR concentration 180 nM, RXRa partner concentration 90 nM)
# Test: PBM binding z-score (relative to random genomic background probes); higher = stronger binding; sequences stand for … in GC…GCGATTGACAGCGTAGAATGAAGG
# Procedure, shortened: (§1)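 Binding z-scores take random background probes as their reference. They come from custom Agilent 4×180K protein-binding microarrays incubated 1 h with ligand-free nuclear receptor dimers, with antibodies against each partner (one per run) detecting binding. Scanned fluorescence was regression-normalized.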
row,Sequence,PBM binding z-score
1,TCAGACAGGTGAAGGTAACCCAGGTACGCAGTCG,0.909
2,CCTTACGGGTCAAGGTTATAACACGGGTGGTACG,4.63
3,CAAACTAGGTCACGAAGGGTCAAAGTCGAATGAC,10.1
4,GGAACGAGGGCAAAGTCGATAGCATCTGTCGACG,1.97
5,TGAATGAGGTTATAAGAACAGGGAACGTTGCAAA,1.33
6,CCTAGCAGGCCAGGGTCACTAAAGCATTTCGCTT,0.442
7,ATCGAAAGGTCGAGGTGAATATAGAGAAAGGGAA,3.91
8,GCATATAGGTAATACAAGGTGAAAGTGCGATTGT,1.96
9,AATACAGGGTCACTAGGCCATAGTAGGTACGAAT,8.68
10,GCTTCTAGGTCAACTGATGGTCAGCTAAAGCTCG,6.35
11,TCATATAGGTAAATGCTAGGTGACAGTCCGATCT,0.994
12,CCTACTGGGCCATTCAGAGGTCATTCATCATATG,2.08
13,TCATATAGTTAAAGGTGAAAGTCGAACGATATGA,2.49
14,CCTTACGGGTCACGGACAGGTTATAGCATTTGGA,6.38
15,CCGACTGGGGCATAAGGTTACGATAAGCCAGCCC,2.58
16,GCTAGCAGGCCATTTGGCTCACTCAATGACGGGC,0.277
17,CCTACTGGGCCAAAGTTCATTGATTCCAATGCTC,10.9
18,ACAGACCGGTGAGTGAAGGTAACTCAGCTGGACG,0.147
19,TCTGCTAGGTCAACGACGGTCAGCTAATCTGCTA,2.09
20,ACTAGTTGGTCAGTTGAGGTCACACACAATTCGG,2.13

row,Sequence,PBM binding z-score
1,ACTTACGGGTCAACGAGGTTAGAGCACGCGTATA,5.52
2,TTACCAAGGTGAGCTAAGGTCGTTGATCCAACTC,0.5
3,CGAACGAGGGCATGAGTTGATAGCCAATGCCGAT,1.39
4,ATCTCTAGGTAAAAGTTCAGTGGATCCCGAGGAT,7.94
5,GCTGCTAGTTCAGGTTGGTCAGCTAACGGGTACG,-0.479
6,TCATATCGGTAAATGCTAGGTGAAAGTCCGATCT,0.243
7,ATGGAAAGGTCGAGGTGAGTATAGAGAAAGGGAA,3.21
8,CGAACTAGGTAATTGACAGGACAGTGAATAGTAA,1.09
9,TAGCCCAGGTCATGCGGGCCAGTATAGTGTCGGC,2.55
10,CCTACTGGGCCATCATGTCATTGATATCAACGTT,1.49
11,TATACAGGCTCAAAGGCCAGAGTACGAATGTCGA,1.03
12,ATCTCTAGGTAAAGCTAGTTCAGTGAATGCAAAT,-0.125
13,ATCTCTAGGTAAACATAGTTCAGTGAATGCAAAT,1.12
14,CCAGACAGGTGAGAAGGTATCTCAGCCTCGATTA,0.278
15,ATCGAGAGGTCGAAGGTGAGTATACCCACCCGAA,3.99
16,CCTACTGGACCAAAGGTCATTGATTCCAATGCTC,10.5
17,CGTCCAAGGTCAGCAGGCCAGTGAAAGCGACGTG,2.86
18,AGAATGACGTTACCAAAGATCAGGGAAACGCTTG,0.77
19,TCTGGGAGGACACGAAGGTCAGAGCTTTCCAGAG,0.579
20,ATACCAAGGTGATCGTGAGGTCGTTGTTACTAAC,0.364

# System: PPARg:RXRa 270nM:90nM, anti-RXR (NR concentration 270 nM, RXRa partner concentration 90 nM)
# Test: as above
# Procedure, shortened: as §1
row,Sequence,PBM binding z-score
1,TCAGACAGGTGAAGGTAACCCAGGTACGCAGTCG,2.04
2,CCTTACGGGTCAAGGTTATAACACGGGTGGTACG,4.8
3,CAAACTAGGTCACGAAGGGTCAAAGTCGAATGAC,7.95
4,GGAACGAGGGCAAAGTCGATAGCATCTGTCGACG,2.58
5,TGAATGAGGTTATAAGAACAGGGAACGTTGCAAA,1.6
6,CCTAGCAGGCCAGGGTCACTAAAGCATTTCGCTT,1.2
7,ATCGAAAGGTCGAGGTGAATATAGAGAAAGGGAA,3.97
8,GCATATAGGTAATACAAGGTGAAAGTGCGATTGT,2.57
9,AATACAGGGTCACTAGGCCATAGTAGGTACGAAT,6.76
10,GCTTCTAGGTCAACTGATGGTCAGCTAAAGCTCG,5.64
11,TCATATAGGTAAATGCTAGGTGACAGTCCGATCT,2.02
12,CCTACTGGGCCATTCAGAGGTCATTCATCATATG,3.3
13,TCATATAGTTAAAGGTGAAAGTCGAACGATATGA,3.41
14,CCTTACGGGTCACGGACAGGTTATAGCATTTGGA,6.56
15,CCGACTGGGGCATAAGGTTACGATAAGCCAGCCC,3.55
16,GCTAGCAGGCCATTTGGCTCACTCAATGACGGGC,-0.576
17,CCTACTGGGCCAAAGTTCATTGATTCCAATGCTC,9.53
18,ACAGACCGGTGAGTGAAGGTAACTCAGCTGGACG,-0.715
19,TCTGCTAGGTCAACGACGGTCAGCTAATCTGCTA,2.97
20,ACTAGTTGGTCAGTTGAGGTCACACACAATTCGG,2.59

row,Sequence,PBM binding z-score
1,ACTTACGGGTCAACGAGGTTAGAGCACGCGTATA,5.72
2,TTACCAAGGTGAGCTAAGGTCGTTGATCCAACTC,1.42
3,CGAACGAGGGCATGAGTTGATAGCCAATGCCGAT,1.49
4,ATCTCTAGGTAAAAGTTCAGTGGATCCCGAGGAT,7.5
5,GCTGCTAGTTCAGGTTGGTCAGCTAACGGGTACG,-0.127
6,TCATATCGGTAAATGCTAGGTGAAAGTCCGATCT,2.06
7,ATGGAAAGGTCGAGGTGAGTATAGAGAAAGGGAA,4.02
8,CGAACTAGGTAATTGACAGGACAGTGAATAGTAA,0.555
9,TAGCCCAGGTCATGCGGGCCAGTATAGTGTCGGC,2.55
10,CCTACTGGGCCATCATGTCATTGATATCAACGTT,2.01
11,TATACAGGCTCAAAGGCCAGAGTACGAATGTCGA,1.75
12,ATCTCTAGGTAAAGCTAGTTCAGTGAATGCAAAT,0.354
13,ATCTCTAGGTAAACATAGTTCAGTGAATGCAAAT,1.07
14,CCAGACAGGTGAGAAGGTATCTCAGCCTCGATTA,-0.0698
15,ATCGAGAGGTCGAAGGTGAGTATACCCACCCGAA,3.99
16,CCTACTGGACCAAAGGTCATTGATTCCAATGCTC,9.96
17,CGTCCAAGGTCAGCAGGCCAGTGAAAGCGACGTG,3.35
18,AGAATGACGTTACCAAAGATCAGGGAAACGCTTG,0.125
19,TCTGGGAGGACACGAAGGTCAGAGCTTTCCAGAG,1.36
20,ATACCAAGGTGATCGTGAGGTCGTTGTTACTAAC,0.56
